Here are results for 36 molecules from PubChem BioAssay (NCI).

Structures are written as SMILES. The panel holds about 83,000 compounds, 20% with a hit somewhere; the sample as a whole holds those more often.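 Cell lines were cultured in 96-well plates, exposed to a single compound concentration, and assessed for percent growth 48 hours later.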 Calls of active or inactive are those of the source. How the source made its calls: active means growth percent below 10; inactive means the rest.

For the assay, the system named is HL-60(TB) leukemia. Nature of the assay: NCI-60 one-dose screen, 48 h (100 = growth as untreated, 0 = no growth, -100 = all killed). Conditions: 10 µM unless noted.
For `N#Cc1cncc(-c2ccc3ncnc(Nc4cccc(Cl)c4)c3c2)c1`, the growth was 97.2% (inactive). To `CCCCCCC1(/C=N/NC(N)=O)NC(=O)NC1=O` (stereo unspecified) belongs 96.7% (inactive); to `CCCCC[C@H]1CC=C2C(=O)C(Cl)=C[C@@H]2CC=CCCCC(=O)O[C@@H](CCCCC)CC=C2C(=O)C(Cl)=C[C@@H]2CC=CCCCC(=O)O[C@@H](CCCCC)CC=C2C(=O)C(Cl)=C[C@@H]2CC=CCCCC(=O)O1`, 8.31% [8 µM] (active).

In the case of `COc1ccc(C(=O)C/C(=C\c2ccc(Cl)cc2)C(=O)NCc2ccccc2)cc1`, the growth was 73.8% (inactive).

As to `COc1ccc(/C(=N\O)c2cc(OC)c(OC)c(OC)c2)c(OC)c1N`, the growth is -23.8% (active).

Take `O=C(O)CCCc1cnc2c3sccc3nc(SCc3c(Cl)cccc3Cl)n12`: the growth is -26.5% (active). The same measure for `C/C=C1/CN(CCCCC)CC[C@H]1C(=O)c1cc2ccccc2[nH]1`: 90.6% (inactive).

Turning to `CCOc1ccc(NC(=O)CSc2oc(-c3ccccc3)nc2S(=O)(=O)c2ccc(C)cc2)cc1`, the growth is 65.6% (inactive). The same measure for `O=c1oc2ccc(F)cc2c(=O)n1-c1ccc(I)cc1F`: -42.8% (active). To `CCCCCCCCCCCCCCCCCCOc1ccccc1CC(=O)OCC[N+]1(C)CCCCC1` belongs -5.08% (active); to `COc1ccc(-c2cc(C(=O)N3N=C(c4ccc(N)cc4)CC3c3ccccc3)c3ccccc3n2)cc1` (stereo unspecified), -28% (active); to `CCOc1cc(/C=C/C(=O)C(C(=O)/C=C/c2ccc(OC(=O)CNc3nc4ccccc4[nH]3)c(OCC)c2)C(=O)CNc2nc3ccccc3[nH]2)ccc1OC(=O)CNc1nc2ccccc2[nH]1`, -44.4% (active). The same measure for `CCN(CC)CCCC(C)NCCCNc1cccc2cccnc12` (stereo unspecified): -5.92% (active); for `Cc1nc2ccccc2c(/C=C/c2ccccc2)c1C(=O)/C=C/c1ccc(Cl)cc1`: 1.63% (active); for `O=C1C=CC(=O)N1c1ccc2c(c1)Cc1cc(F)ccc1-2`: 63% (inactive).

As to `COc1ccc(/C=N/NC(=O)COCC(=O)N/N=C/c2ccc(OC)cc2)cc1`, the growth is 102% (inactive).

`COCCN1CCN(Cc2ccc(-c3n[nH]c4c3C(=O)c3c(NC(=O)NN5CCOCC5)cccc3-4)cc2)CC1`: the growth is -36.9% (active). The same measure for `O=C1c2ccccc2C(=O)c2c1ccc1[nH]c(-c3cccs3)nc21`: 93.6% (inactive); for `CC[C@H]1CCC/C=C/[C@@H]2C[C@H](O)C[C@H]2[C@H](O)/C=C/C(=O)O1`: -0.414% (active). The same measure for `COc1ccc(-c2nc(-c3nc4ccc(C)cc4[nH]3)cc3c2[nH]c2ccccc23)cc1`: 31.4% (inactive). To `COc1cc(C2CC(c3ccc(C)cc3)=NN2C(C)=O)ccc1Oc1ccnc2cc(Cl)ccc12` (stereo unspecified) belongs 100% (inactive). Turning to `O=C1c2ccccc2C(=O)c2c1ccc(C(=O)O)c2[N+](=O)[O-]`, the growth was 65.1% (inactive). In the case of `CC(=O)N1N=C(c2ccc(F)cc2)CC1c1sc(N(C)Cc2ccccc2)nc1Cl` (stereo unspecified), the growth is 109% (inactive). The same measure for `CCN1C(=O)N(CC)C2C1NC(=S)N2/N=C/c1ccc(C(F)(F)F)cc1` (stereo unspecified): 78.8% (inactive).

Take `Clc1ccc(-c2cn(-c3ccccc3)c(-c3ccccc3)n2)cc1`: the growth was 47.5% (inactive). For the molecule `CCn1cc(C(=O)O)c(=O)c2cnc(N3CCCC3)nc21`, the growth is 75.9% (inactive). The same measure for `Cc1ccc(C)n1-c1ccsc1C(=O)NNC(=O)CCl`: 104% (inactive); for `COc1cc(/C=C2\CN(S(=O)(=O)c3ccc(C)cc3)C/C(=C\c3cc(CN4CCOCC4)c(O)c(OC)c3)C2=O)cc(CN2CCOCC2)c1O`: -15.5% (active). To `CCOC(=O)/C(=C/c1c(-c2ccccc2)[nH]c2ccccc12)C(=O)c1ccc(Cl)cc1` belongs -10.6% (active). The same measure for `Clc1nc(Cl)c2ncn(CC#CCn3cnc4c(Cl)nc(Cl)nc43)c2n1`: -58.3% (active). In the case of `COc1ccccc1N=Nc1c(O)ccc2cc(S(=O)(=O)O)ccc12`, the growth was 106% (inactive).

Consider `CCN=C1C=CC(=C(c2ccc(N(CC)CC)cc2)c2ccc(N(CC)CC)cc2)c2ccccc21`, for which the growth is -31.1% (active). As for `CC(C)C1C2=C(NCCN1C(=O)c1ccncc1)C(C)(C)N(Cc1ccccc1)C2=O` (stereo unspecified), the growth was 87.3% (inactive). Regarding `Nc1nc2c(c3ncncc13)C(c1cccc(C(F)(F)F)c1)Cc1ncncc1-2` (stereo unspecified), the growth was 10.7% (inactive). The same measure for `NC(=N\N=C/Cc1ccccc1)/C(N)=N\N=C\Cc1ccccc1`: 70.8% (inactive); for `NC(C(=O)O)C(O)c1ccc(OCc2ccccc2)c(OCc2ccccc2)c1` (stereo unspecified): 105% (inactive).
